According to paper PMC5540273 (PLoS ONE, 2017):

What was measured:
Settings in all cases: concentration: 1 μM, replicates: in singlicate; n = 1
ACVR2B = system: ACVR2B
ACVRL1 = system: ACVRL1
ADCK3 = system: T1, ADCK3
T1 construct: gene CABC1

ADCK4 = system: ADCK4
AKT1 = system: AKT1
AKT2 = system: AKT2
AKT3 = system: AKT3
ALK = system: ALK
AMPK-alpha1 = system: T2, AMPK-alpha1
T2 construct: gene PRKAA1

AMPK-alpha2 = system: T3, AMPK-alpha2
T3 construct: gene PRKAA2

ANKK1 = system: ANKK1
ARK5 = system: T4, ARK5
T4 construct: gene NUAK1

ASK1 = system: T5, ASK1
T5 construct: gene MAP3K5

ASK2 = system: T6, ASK2
T6 construct: gene MAP3K6

AURKA = system: AURKA
AURKB = system: AURKB
AURKC = system: AURKC
AXL = system: AXL
BIKE = system: T7, BIKE
T7 construct: gene BMP2K

BLK = system: BLK
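Note: KINOMEscan kinase panel screen.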

Compound | %Inh (ACVR2B) | %Inh (ACVRL1) | %Inh (ADCK3) | %Inh (ADCK4) | %Inh (AKT1) | %Inh (AKT2) | %Inh (AKT3) | %Inh (ALK) | %Inh (AMPK-alpha1) | %Inh (AMPK-alpha2) | %Inh (ANKK1) | %Inh (ARK5) | %Inh (ASK1) | %Inh (ASK2) | %Inh (AURKA) | %Inh (AURKB) | %Inh (AURKC) | %Inh (AXL) | %Inh (BIKE) | %Inh (BLK)
Cn1ccc2ncnc(Oc3ccc(Nc4nc5ccccc5[nH]4)cc3)c21 | 0% | 0% | 0% | 0% | 0% | 16% | 0% | 0% | 7% | 0% | 0% | 14% | 0% | 0% | 0% | 95.2% | 3% | 0% | 0% | 0%
O=C(Nc1n[nH]c2cc(-c3cccc(F)c3F)ccc12)C1CC1 [SB-733894] | 18% | 29% | 6% | 0% | 0% | 0% | 1% | 0% | 0% | 0% | 0% | 0% | 0% | 5% | 23% | 25% | 54% | 0% | 21% | 0%
O=C1NC(=O)C(N2CCc3ccccc32)=C1c1ccccc1Cl [SB-373598] | 33% | 13% | 17% | 16% | 0% | 19% | 25% | 4% | 17% | 22% | 18% | 10% | 7% | 13% | 0% | 10% | 3% | 0% | 18% | 7%
COc1cc2nccc(Nc3ccc(NC(=O)c4ccc(C)cc4)c(O)c3)c2cc1OC.Cl [GW440132] | 0% | 0% | 10% | 41% | 0% | 1% | 0% | 6% | 0% | 0% | 0% | 0% | 0% | 0% | 7% | 50% | 57% | 0% | 7% | 95.5%
Cc1ccccc1-n1cnc2c(N)ncnc21 [SKF-97510] | 0% | 0% | 8% | 0% | 8% | 0% | 0% | 0% | 0% | 0% | 0% | 0% | 7% | 0% | 0% | 0% | 0% | 0% | 0% | 9%
O=c1cc(N2CCOCC2)nc2n(Cc3cccc(Cl)c3Cl)ccn12 [GSK2286295] | 3% | 0% | 27% | 6% | 0% | 13% | 10% | 48% | 0% | 16% | 5% | 24% | 0% | 0% | 12% | 18% | 23% | 100% | 24% | 35%
Fc1cc(Cl)ccc1Nc1ccnc2cc(I)ccc12 [GW551191] | 85% | 5% | 0% | 23% | 0% | 18% | 58% | 29% | 0% | 0% | 5% | 3% | 0% | 0% | 0% | 28% | 41% | 0% | 16% | 38%
CS(=O)(=O)c1ccc(-c2nc3n(c2-c2ccncc2)CCC3)cc1 [SKF-105942] | 0% | 0% | 11% | 58% | 0% | 100% | 0% | 28% | 24% | 0% | 0% | 8% | 11% | 0% | 0% | 34% | 0% | 0% | 3% | 9%
Cc1csc(-c2nc(Nc3ccncc3)c3ccccc3n2)n1 [GW869640] | 4% | 7% | 14% | 0% | 0% | 3% | 15% | 43% | 12% | 11% | 18% | 0% | 11% | 37% | 41% | 45% | 1% | 0% | 0% | 5%
CC1=C(C(=O)Nc2cc3cn[nH]c3cc2F)C(c2ccc(C(F)(F)F)cc2)CC(=O)N1 (stereo not drawn) [GSK429286] | 0% | 0% | 11% | 11% | 0% | 20% | 0% | 29% | 23% | 19% | 0% | 7% | 0% | 24% | 23% | 1% | 46% | 0% | 19% | 42%
O=C(Nc1n[nH]c2nc(-c3nccs3)c(Br)cc12)C1CC1 [SB-742251] | 11% | 0% | 15% | 19% | 0% | 1% | 0% | 26% | 10% | 8% | 0% | 0% | 4% | 21% | 0% | 31% | 13% | 15% | 36% | 0%
COc1cccc(-c2cc(-c3c[nH]nc3-c3ccccn3)ccn2)c1 [GW680338] | 18% | 0% | 25% | 26% | 0% | 0% | 0% | 34% | 7% | 0% | 13% | 0% | 0% | 27% | 0% | 0% | 89% | 7% | 54% | 8%
COc1ccc(Nc2nccc(-c3cccc(NC(=O)c4cc5cc(F)ccc5[nH]4)c3)n2)cc1 [GSK1229782] | 19% | 0% | 8% | 61% | 0% | 18% | 31% | 29% | 34% | 18% | 0% | 28% | 0% | 0% | 16% | 0% | 66% | 9% | 57% | 41%
Cc1nnc(-c2ccc3occ(-c4ccc(S(C)=O)cc4)c3c2)[nH]1 (stereo not drawn) | 14% | 0% | 0% | 0% | 5% | 4% | 0% | 0% | 99.1% | 6% | 28% | 6% | 0% | 3% | 25% | 49% | 0% | 24% | 0% | 0%
Cc1cccc(-c2nc(C)cc(Nc3ccncc3)n2)n1 [GSK257997] | 7% | 0% | 18% | 24% | 0% | 3% | 0% | 20% | 3% | 12% | 0% | 0% | 0% | 0% | 21% | 0% | 13% | 7% | 21% | 32%
